Experimental data: PubChem BioAssay (NCATS)
Values joined by “and” are separate entries in the source; they are usually repeats but may differ in a detail not shown here. Equal entries are not always repeated. Inconclusive results are not listed. Active and inactive are the calls of the source. Calls follow the shape of the full dose curve.

assay: qHTS Assay for Lipid Storage Modulators (AID 1519); conditions: Drosophila S3 cells, BODIPY lipid droplet/cell ratio, laser cytometry; at 25.7 µM (top of the series); cells loaded with oleic acid; as to activity change, negative = inhibition: % is scaled to controls: 0 for no effect and ±100 for the full control effect
Method in brief: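 Cells seeded at 5,000 per well were treated with compounds over a concentration series and loaded with oleic acid (400 uM, as added). Lipid droplet fluorescence (488 nm excitation, 500-530 nm channel) was read by laser-scanning cytometry and normalized to 20 uM Triacsin C.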

Compound	activity change, negative = inhibition
O=C1C(O)=C(O)C(=O)C(O)=C1O	-0.531% (inactive)
COc1ccc(C(=O)c2ccccc2)c(O)c1	-0.0822% (inactive)
COc1ccc(C(Cl)=C(c2ccc(OC)cc2)c2ccc(OC)cc2)cc1	1.46% (inactive)
COc1ccc(C(=O)c2ccccc2O)c(O)c1	-7.39% (inactive)
CN1CCC[C@@H]1CCO[C@](C)(c1ccccc1)c1ccc(Cl)cc1	-6.95% (inactive)
O=C(O)CCC(=O)Nc1ccc(S(=O)(=O)Nc2nccs2)cc1	0.767% (inactive)
CCN(CC)CCNC(=O)c1cc(Br)c(N)cc1OC	-3.04% (inactive)
COc1cc(NS(=O)(=O)c2ccc(N)cc2)ncn1	1.08% (inactive)
CCN(CC)CCNC(=O)COc1ccc(OC)cc1	-2.56% (inactive)
CCCN(CCC)S(=O)(=O)c1ccc(C(=O)O)cc1	-2.1% (inactive)
COc1cc(N)c(Cl)cc1C(=O)NC1CCN(Cc2ccccc2)CC1	0.953% (inactive)
c1ccc(CC2=NCCN2)cc1	0.322% (inactive)
CC(C)(C)NC[C@H](O)COc1nsnc1N1CCOCC1	-2.08% (inactive)
CCN(CC)CCNc1ccc(CO)c2sc3ccccc3c(=O)c12	-5.73% (inactive)
CNCCc1ccccn1	-0.261% (inactive)
N=C(N)N1CCc2ccccc2C1	-0.877% (inactive)
O=C(CCCN1CC=C(n2c(=O)[nH]c3ccccc32)CC1)c1ccc(F)cc1	1.32% (inactive)
CCOc1ccc(NC(C)=O)cc1	-1.03% (inactive)

same assay, conditions: Drosophila S3 cells, BODIPY lipid droplet/cell ratio, laser cytometry; at 57.5 µM (top of the series); cells loaded with oleic acid

Compound	activity change, negative = inhibition
O=C1C(O)=C(O)C(=O)C(O)=C1O	9.14% (inactive)
COc1ccc(C(=O)c2ccccc2)c(O)c1	9.05% (inactive)
COc1ccc(C(=O)c2ccccc2O)c(O)c1	4.5% (inactive)
CN=C(N)NCCC[C@H](N)C(=O)O	0.0216% (inactive)
NC(=O)c1ccccc1O	8.72% (inactive)
O=C(O)CCC(=O)Nc1ccc(S(=O)(=O)Nc2nccs2)cc1	7.18% (inactive)
CCN(CC)CCNC(=O)c1cc(Br)c(N)cc1OC	5.14% (inactive)
COc1cc(NS(=O)(=O)c2ccc(N)cc2)ncn1	3.4% (inactive)
O=C(O)c1ccc(S(=O)(=O)N(Cl)Cl)cc1	9.84% (inactive)
Cc1ncc(CO)c(C=O)c1O	-6.06% (inactive)
CN(C)CCC[C@@]1(c2ccc(F)cc2)OCc2cc(C#N)ccc21	0.0614% (inactive) and -1.76% (inactive)
CCN(CC)CCNC(=O)COc1ccc(OC)cc1	3.31% (inactive)
CCCN(CCC)S(=O)(=O)c1ccc(C(=O)O)cc1	1.2% (inactive)
COc1cc(N)c(Cl)cc1C(=O)NC1CCN(Cc2ccccc2)CC1	9.3% (inactive)
Oc1c(Cl)cc(Cl)c(Cl)c1Cc1c(O)c(Cl)cc(Cl)c1Cl	7.05% (inactive)
c1ccc(CC2=NCCN2)cc1	2.41% (inactive)
CC(C)(C)NC[C@H](O)COc1nsnc1N1CCOCC1	1.69% (inactive)
CCN(CC)CCNc1ccc(CO)c2sc3ccccc3c(=O)c12	-11.5% (inactive)
CNCCc1ccccn1	1.62% (inactive)
O=C(CCCN1CC=C(n2c(=O)[nH]c3ccccc32)CC1)c1ccc(F)cc1	14.6% (inactive)
C[N+]12CCC(CC1)C(OC(=O)C(O)(c1ccccc1)c1ccccc1)C2 (stereo unspecified)	1.37% (inactive)
NC(N)=NCc1cccc(I)c1	3.74% (inactive)

same assay, conditions: Drosophila S3 cells, BODIPY lipid droplet/cell ratio, laser cytometry; measured here: cell count channel max response; cells loaded with oleic acid

Compound	max response
O=C1C(O)=C(O)C(=O)C(O)=C1O	-3.62% and 13.5%
COc1ccc(C(=O)c2ccccc2)c(O)c1	-14% and -2.88%
COc1ccc(C(Cl)=C(c2ccc(OC)cc2)c2ccc(OC)cc2)cc1	-13.4%
COc1ccc(C(=O)c2ccccc2O)c(O)c1	-10.6% and 8.18%
CN=C(N)NCCC[C@H](N)C(=O)O	-14.9%
NC(=O)c1ccccc1O	13.3%
CN1CCC[C@@H]1CCO[C@](C)(c1ccccc1)c1ccc(Cl)cc1	-6.75%
O=C(O)CCC(=O)Nc1ccc(S(=O)(=O)Nc2nccs2)cc1	5.61% and 16.3%
CCN(CC)CCNC(=O)c1cc(Br)c(N)cc1OC	-6.94% and 12.8%
COc1cc(NS(=O)(=O)c2ccc(N)cc2)ncn1	0.606% and 6.05%
O=C(O)c1ccc(S(=O)(=O)N(Cl)Cl)cc1	17.1%
Cc1ncc(CO)c(C=O)c1O	-8.99%
CN(C)CCC[C@@]1(c2ccc(F)cc2)OCc2cc(C#N)ccc21	5.54% and 6.49%
CCN(CC)CCNC(=O)COc1ccc(OC)cc1	7.9% and 27.2%
CCCN(CCC)S(=O)(=O)c1ccc(C(=O)O)cc1	0.958% and 6.83%
COc1cc(N)c(Cl)cc1C(=O)NC1CCN(Cc2ccccc2)CC1	-2.73% and -2.52%
Oc1c(Cl)cc(Cl)c(Cl)c1Cc1c(O)c(Cl)cc(Cl)c1Cl	18%
c1ccc(CC2=NCCN2)cc1	-5.46% and 11.2%
CC(C)(C)NC[C@H](O)COc1nsnc1N1CCOCC1	10% and 1.77%
CCN(CC)CCNc1ccc(CO)c2sc3ccccc3c(=O)c12	-10.2% and 2.62%
CNCCc1ccccn1	0.592% and 17.8%
N=C(N)N1CCc2ccccc2C1	-5.56%
O=C(CCCN1CC=C(n2c(=O)[nH]c3ccccc32)CC1)c1ccc(F)cc1	-13.4% and 7.49%
C[N+]12CCC(CC1)C(OC(=O)C(O)(c1ccccc1)c1ccccc1)C2 (stereo unspecified)	13%
CCOc1ccc(NC(C)=O)cc1	1.01%
NC(N)=NCc1cccc(I)c1	-19.1%
